A short description of assay [1]: qHTS Assay for Lipid Storage Modulators (AID 1519; calls by dose curve; on activity change, negative = inhibition: on the % scale 0 is the no-effect control and ±100 the full control effect). The conditions noted are these: Drosophila S3 cells, BODIPY lipid droplet/cell ratio, laser cytometry, cells loaded with oleic acid. An outline of the steps: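 Cells seeded at 5,000 per well were treated with compounds over a concentration series and loaded with oleic acid (400 uM, as added). Lipid droplet fluorescence (488 nm excitation, 500-530 nm channel) was read by laser-scanning cytometry and normalized to 20 uM Triacsin C.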
(In general: Quantitative high-throughput screening tests each substance at several concentrations.)

Assay [2] deals with DNA repair nuclease/redox regulator APEX1 (Homo sapiens) (UniProt P27695). Briefly: qHTS Validation Assay for Inhibitors of the Human Apurinic/apyrimidinic Endonuclease 1 (APE1) (AID 1705;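 further: TAMRA fluorescence gain over two minutes as APE1 cuts a quenched THF abasic duplex; on the % scale 0 is the no-effect control and ±100 the full control effect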). The conditions noted are these: purified APE1 endonuclease activity, fluorescence, titration; series mostly up to 57.1 µM. An outline of the steps: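 Substrate: 50 nM final fluorophore/quencher THF-abasic duplex. Enzyme preincubated with compounds 15 min, RT. Progress derived from fluorescence difference, third minus first kinetic read.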

The target of assay [3] is Endonuclease 4 (Escherichia coli (strain K12)) (UniProt P0A6C1). The assay is described as follows: Counterscreen for APE1 Inhibitors: qHTS Validation Assay for Inhibitors of Endonuclease IV (AID 1708). Further: on the % scale 0 is the no-effect control and ±100 the full control effect. To be noted: E. coli endonuclease IV, DNA cleavage fluorescence; series mostly up to 57.1 µM. The gist of the method: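 The reaction buffer contained 50 mM Tris-HCl pH 7.5, 50 mM NaCl, 2 mM MgCl2, 1 mM DTT and 0.01% Tween-20. Incision of a 50 nM fluorophore/quencher THF substrate by 2 nM enzyme was measured kinetically.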
In general terms: A counterscreen serves to expose hits that act by an unwanted route or on another target.

Assay [4] can be described thus: qHTS for differential inhibitors of proliferation of Plasmodium falciparum line D10 (AID 1877).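 Further: parasites grown with compound for 72 h before DNA staining.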 Further: potency means the concentration at half of the fitted maximal effect.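 On activity change, negative = inhibition: plate controls were vehicle wells for no effect and reference inhibitor wells for full effect.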 The conditions noted are these: series mostly up to 28.7 µM.
Assay [5] is described as follows: qHTS for differential inhibitors of proliferation of Plasmodium falciparum line Dd2 (AID 1882). Further: nearly all actives have a fitted effect of over 65% in size. Further: potency means the concentration at half of the fitted maximal effect.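 On activity change, negative = inhibition: compound exposure of 72 h on infected erythrocytes; plate controls were DMSO vehicle for no effect and 0.29 µM artemisinin for full effect.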 The conditions noted are these: Potency: Plasmodium falciparum Dd2 proliferation inhibition; series mostly up to 28.7 µM. An outline of the steps: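 RBC culture, 0.3% parasitemia / 2.5% Hct final; cpd added by pin tool in DMSO; 72 h, 37 C, 5% CO2; lysis buffer + SYBR Green I, o/n RT dark; FI 485/535; norm. to artemisinin 0.29 uM and DMSO.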

Assay [6] can be described thus: qHTS for differential inhibitors of proliferation of Plasmodium falciparum line W2 (AID 1883).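 Further: parasites grown with compound for 72 h before lysis and staining.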 Further: potency means the concentration at half of the fitted maximal effect.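 On activity change, negative = inhibition: 0% = vehicle wells and -100% = control inhibitor wells.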 The conditions noted are these: Potency: Plasmodium falciparum W2 proliferation inhibition; series mostly up to 28.7 µM.
Assay [7] addresses ATP-dependent DNA helicase Q1 (Homo sapiens) (UniProt P46063). Briefly: qHTS Validation Assay for Inhibitors of RecQ-Like Dna Helicase 1 (RECQ1) (AID 2353).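 Further: plate controls were DMSO vehicle for no effect and enzyme-free control for full effect.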 To be noted: recombinant RECQ1 helicase DNA unwinding assay; series mostly up to 25.6 µM. An outline of the steps: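 RECQ1T1 50 nM; forked duplex (20 bp + 30-nt ss tails) 200 nM, ATP 2 mM final; pH 8.0, 2 mM MgCl2, 2.5 ug/ml poly(dI-dC); 15 min compound preincubation; discontinuous kinetic read over 2 h at RT.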

Assay [8] is described as follows: Cytometric Cell-Based qHTS for Inhibitors of the mTORC1 Signaling Pathway in MEF (Tsc2-/-, p53-/-) Cells (AID 2660).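 Further: Tsc2 and p53 null MEFs carrying empty vector with compound for 24 h; percent of cells above a phospho-rpS6 to PI ratio cutoff in each well; plate controls were DMSO for no effect and rapamycin for full effect.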 The conditions noted are these: mTORC1 pathway cytometry; series mostly up to 38.3 µM. An outline of the steps: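 Percent of cells positive for normalized phospho-S6 staining is reported, with the cutoff set from rapamycin (7.5 nM) versus DMSO wells. Tsc2-/-, p53-/- MEFs received compound for 24 hrs.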

Assay [9] can be described thus: High Content Imaging Cell-Based qHTS for Inhibitors of the mTORC1 Signaling Pathway in MEF (Tsc2-/-, p53-/-) Cells (AID 2666).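 Further: percent of cells scored positive for phospho-rpS6 Ser235/236 immunostaining by imaging.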 The conditions noted are these: at 38.3 µM (top of the series). The gist of the method:
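Tsc2-/-, p53-/- MEFs (empty-vector stable) grown in DMEM + 10% FBS were exposed to compounds for 24 hrs at 37 degree Celsius, fixed, and stained with Alexa-488 anti-phospho-rpS6 Ser235/236 plus Hoechst. Imaging gave the percentage of positive cells per well.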

Assay [10] in a line: High Content Imaging Cell-Based qHTS for Inhibitors of the mTORC1 Signaling Pathway in MEF Cells (AID 2667).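 Further: Tsc2-/- p53-/- MEFs stably re-expressing wild-type Tsc2 exposed 24 h; plate controls were DMSO wells for no effect and rapamycin control wells for full effect.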 To be noted: series mostly up to 38.3 µM. The gist of the method: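 Tsc2-/-, p53-/- MEFs stably re-expressing WT Tsc2, grown in DMEM + 10% FBS, were treated with compounds for 24 hrs at 37 degree Celsius, fixed, and stained with Alexa-488 phospho-rpS6 Ser235/236 antibody plus Hoechst; results given as % positive cells.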

Assay [11] is described as follows: Validation screen for small molecules that induce DNA re-replication in MCF 10A normal breast cells (AID 463097). Further: 0% is about no effect; nearly all actives have a fitted effect of over 60% in size. The conditions noted are these: MCF 10A cells, DNA re-replication phenotype imaging; series mostly up to 46.1 µM. An outline of the steps: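 Following 48 hr compound incubation (37 C, 5% CO2), MCF 10A cells receive Hoechst for 40 min at 37 C. Nuclei are then scanned (excitation 405 nm, emission 500-530 nm) for total fluorescence intensity.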

Assay [12] is described as follows: qHTS for differential inhibitors of proliferation of Plasmodium falciparum line 7G8 (AID 1815).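 Further: parasite growth measured after three days of incubation.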 Further: potency means the concentration at half of the fitted maximal effect.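 On activity change, negative = inhibition: plate controls were vehicle wells for no effect and reference inhibitor wells for full effect.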 The conditions noted are these: Plasmodium falciparum 7G8 proliferation inhibition; series mostly up to 28.7 µM.
The nature of assay [13]: qHTS for differential inhibitors of proliferation of Plasmodium falciparum line GB4 (AID 1816).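 Further: parasite growth measured after 72 h incubation.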 Further: potency means the concentration at half of the fitted maximal effect.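 On activity change, negative = inhibition: 0% = vehicle DMSO and -100% = reference inhibitor.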 The conditions noted are these: Potency: Plasmodium falciparum GB4 proliferation inhibition; series mostly up to 28.7 µM.
A short description of assay [14]: qHTS for differential inhibitors of proliferation of Plasmodium falciparum line 3D7 (AID 1876). Further: potency means the concentration at half of the fitted maximal effect. The conditions noted are these: P. falciparum 3D7 proliferation inhibition; series mostly up to 28.7 µM.
A short description of assay [15]: qHTS for differential inhibitors of proliferation of Plasmodium falciparum line HB3 (AID 1886).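 Further: parasites grown with compound for 72 h before SYBR Green readout.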 Further: potency means the concentration at half of the fitted maximal effect.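 On activity change, negative = inhibition: plate controls were vehicle for no effect and reference inhibitor for full effect.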 The conditions noted are these: Potency: Plasmodium falciparum HB3 proliferation inhibition; series mostly up to 28.7 µM.
The nature of assay [16]: qHTS Assay for Modulators of Human Peripheral Myelin Protein 22 (PMP22) Expression/Activity (AID 1967; active means well fitted curve in the direction sought with a large enough effect in the signal ratio; the % refers to the signal ratio;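 further: 0% = untreated cells and 100% end not stated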). To be noted: Cell-based PMP22 reporter, dual-color luciferase ratio, 0% = compound-free control cells, mouse Pmp22 promoter in mouse Schwann cells; series mostly up to 115 µM. The gist of the method: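 Engineered MSC80 cells, Pmp22-promoter green and EF-alpha red luciferase reporters; 24h compound treatment at 37 °C. Concentration-response fits on green, red and ratio signals, each overlap-corrected, with %Activity normalized to untreated wells.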

In assay [17] the target is RecQ-like DNA helicase BLM (Homo sapiens) (UniProt P54132). Briefly: qHTS Validation Assay for Inhibitors of Bloom's syndrome helicase (BLM) (AID 2364).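 Further: plate controls were DMSO vehicle for no effect and enzyme-free control for full effect.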 The conditions noted are these: BLM helicase DNA unwinding, fluorescence, in vitro; series mostly up to 57.1 µM. An outline of the steps:
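Forked 20-bp duplex substrate (200 nM, TAMRA/BHQ-2) plus 2 mM ATP added after 15 min compound preincubation with 50 nM enzyme, pH 8.0, poly(dI-dC) 2.5 ug/ml. Strand separation followed by fluorescence (525/598 nm) over 2 h, normalized to enzyme-free and DMSO controls.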

The nature of assay [18]: Cytometry Cell-Based qHTS for Inhibitors of the mTORC1 Signaling Pathway in MEF cells (AID 2668).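 Further: Tsc2-/- p53-/- mouse embryonic fibroblasts stably re-expressing wild-type Tsc2; percent cells positive for phospho-rpS6 Ser235/236 relative to propidium iodide stain; plate controls were DMSO wells for no effect and 7.5 nM rapamycin control wells for full effect.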 The conditions noted are these: mTORC1 pathway readout; series mostly up to 38.3 µM. The gist of the method:
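In MEFs grown in DMEM + 10% FBS, a 24 hrs compound exposure preceded imaging of phospho-rpS6 Ser235/236 by laser-scanning cytometry.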

[19] abbreviates: measured here: cell count channel max response.
Where [20] appears, read: measured here: lipid channel max response.

“And” between values parts separate entries of the source, which are not always exact repeats. Equal values may be shown once. Inconclusive results are not listed. The source made the active and inactive calls. Unless noted, the call rests on the fitted dose curve; in most records, active means well fitted curve in the direction sought with a large enough effect; inconclusive means small, poorly fitted or top-dose-only effect, or another doubt; inactive means no such curve, though single readings can be large; an effect the other way counts as inactive or inconclusive.

Chain of DNA repair nuclease/redox regulator APEX1 (Homo sapiens) (P27695 whole entry, looked up): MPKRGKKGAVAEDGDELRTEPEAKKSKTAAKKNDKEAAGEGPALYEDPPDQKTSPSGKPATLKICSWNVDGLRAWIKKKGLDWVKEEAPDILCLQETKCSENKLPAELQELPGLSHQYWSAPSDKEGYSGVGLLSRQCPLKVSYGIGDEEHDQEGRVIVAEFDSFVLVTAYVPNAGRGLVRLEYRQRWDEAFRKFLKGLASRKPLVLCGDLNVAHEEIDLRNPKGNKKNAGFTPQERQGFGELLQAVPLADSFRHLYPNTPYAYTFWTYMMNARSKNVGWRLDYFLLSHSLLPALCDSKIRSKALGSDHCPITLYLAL
Chain of ATP-dependent DNA helicase Q1 (Homo sapiens) (P46063 whole entry, looked up): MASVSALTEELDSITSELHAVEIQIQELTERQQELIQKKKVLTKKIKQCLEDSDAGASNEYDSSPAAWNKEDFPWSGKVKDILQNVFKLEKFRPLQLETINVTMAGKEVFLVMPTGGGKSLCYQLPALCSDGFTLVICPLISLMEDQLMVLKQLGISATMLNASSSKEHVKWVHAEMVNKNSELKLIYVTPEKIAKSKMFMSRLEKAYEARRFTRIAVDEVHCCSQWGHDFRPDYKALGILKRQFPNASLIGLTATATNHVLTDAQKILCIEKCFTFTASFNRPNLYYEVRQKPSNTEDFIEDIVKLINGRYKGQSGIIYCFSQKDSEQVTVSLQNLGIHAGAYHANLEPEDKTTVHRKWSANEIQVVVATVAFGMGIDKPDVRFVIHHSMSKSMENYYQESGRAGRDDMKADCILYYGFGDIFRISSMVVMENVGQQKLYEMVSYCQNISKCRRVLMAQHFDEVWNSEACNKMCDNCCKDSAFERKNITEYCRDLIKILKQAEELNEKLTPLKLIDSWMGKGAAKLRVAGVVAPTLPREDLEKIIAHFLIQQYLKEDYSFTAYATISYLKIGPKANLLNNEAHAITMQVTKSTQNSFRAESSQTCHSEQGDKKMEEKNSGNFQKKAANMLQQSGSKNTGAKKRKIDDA
Chain of RecQ-like DNA helicase BLM (Homo sapiens) (P54132 whole entry, looked up): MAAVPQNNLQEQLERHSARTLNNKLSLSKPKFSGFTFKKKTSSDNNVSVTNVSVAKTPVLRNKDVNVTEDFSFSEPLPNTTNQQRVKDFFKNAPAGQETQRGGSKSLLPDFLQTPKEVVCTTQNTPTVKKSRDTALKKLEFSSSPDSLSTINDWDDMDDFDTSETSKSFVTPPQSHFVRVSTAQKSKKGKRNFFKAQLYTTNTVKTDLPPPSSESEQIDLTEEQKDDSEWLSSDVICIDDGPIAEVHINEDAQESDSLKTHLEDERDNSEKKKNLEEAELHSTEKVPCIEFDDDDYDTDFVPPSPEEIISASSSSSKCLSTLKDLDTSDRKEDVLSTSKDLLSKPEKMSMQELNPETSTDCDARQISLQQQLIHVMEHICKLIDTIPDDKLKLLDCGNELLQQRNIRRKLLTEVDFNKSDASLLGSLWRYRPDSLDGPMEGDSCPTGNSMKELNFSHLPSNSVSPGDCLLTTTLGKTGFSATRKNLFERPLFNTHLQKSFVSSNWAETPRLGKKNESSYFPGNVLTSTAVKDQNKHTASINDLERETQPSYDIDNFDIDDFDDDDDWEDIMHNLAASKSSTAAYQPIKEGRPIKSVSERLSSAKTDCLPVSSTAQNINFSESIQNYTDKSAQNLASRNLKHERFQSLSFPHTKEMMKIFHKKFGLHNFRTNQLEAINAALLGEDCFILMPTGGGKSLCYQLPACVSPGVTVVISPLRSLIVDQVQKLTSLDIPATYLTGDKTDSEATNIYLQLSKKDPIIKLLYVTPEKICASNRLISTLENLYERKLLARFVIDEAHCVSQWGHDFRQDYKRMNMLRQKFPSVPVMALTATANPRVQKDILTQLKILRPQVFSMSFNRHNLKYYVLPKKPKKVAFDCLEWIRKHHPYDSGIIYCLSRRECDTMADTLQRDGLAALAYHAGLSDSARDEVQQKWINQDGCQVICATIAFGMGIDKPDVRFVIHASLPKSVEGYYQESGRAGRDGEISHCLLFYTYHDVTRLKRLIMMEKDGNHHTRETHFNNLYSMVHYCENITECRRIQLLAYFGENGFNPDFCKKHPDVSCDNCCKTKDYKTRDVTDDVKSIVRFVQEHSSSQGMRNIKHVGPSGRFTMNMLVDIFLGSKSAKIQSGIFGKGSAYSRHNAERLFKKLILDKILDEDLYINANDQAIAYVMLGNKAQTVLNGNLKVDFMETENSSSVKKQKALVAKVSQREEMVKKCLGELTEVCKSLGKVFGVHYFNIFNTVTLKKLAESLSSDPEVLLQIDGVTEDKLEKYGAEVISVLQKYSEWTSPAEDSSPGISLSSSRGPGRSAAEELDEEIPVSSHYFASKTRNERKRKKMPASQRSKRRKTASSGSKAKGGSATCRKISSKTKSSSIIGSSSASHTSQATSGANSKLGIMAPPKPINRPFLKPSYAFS

On to `Cc1ccc(N(CC2=NCCN2)c2cccc(O)c2)cc1`, for which the activity change, negative = inhibition in assay [1] (at 25.7 µM (top of the series)) is 1.77% (inactive); in assay [1] (at 57.5 µM (top of the series)), 11.7% (inactive) and 0.54% (inactive). For the same molecule, the max response in [1] (setting [19]) is -12.1% and 5.79% and 62.4%; in [1] (setting [20]), -8.46% and 20.7% and 65.8%. The call in assay [2], in assay [3], in assay [7], in assay [8], in [9] and in [10] was inactive. Further, the Potency entry in assay [4], in assay [5] and in [11] was “inactive” in each case. Besides, in assay [6], the Potency was 11.2 µM (active).
Turning to `CC(=O)Oc1ccccc1C(=O)O`, the activity change, negative = inhibition in assay [1] (at 57.5 µM (top of the series)) is 4.32% (inactive). Further, the max response in assay [1] (setting [19]) was found to be 19.3%; in [1] (setting [20]), 27.8%. Further, the molecule was called inactive in [2], in assay [3], in [16], in [7], in [8] and in assay [9]. The call in assay [10] was inactive. Moreover, the Potency entry in assay [12], in [13], in assay [14], in [4], in [5] and in assay [6] was “inactive” in each case. For the same molecule, the Potency result in [15] and in [11] was “inactive” in each case.
`CN1CCN(CCCN2c3ccccc3Sc3ccc(C(F)(F)F)cc32)CC1`: the activity change, negative = inhibition in assay [1] (at 25.7 µM (top of the series)) is -6.05% (inactive); in [1] (at 57.5 µM (top of the series)) it was 7.35% (inactive). Moreover, the max response is -17.1% and 19.1% in assay [1] (setting [19]); -20.9% and 29.4% in assay [1] (setting [20]). Further, the molecule was classed as inactive in assay [2], in assay [7] and in [10]. The Potency in assay [12] was 3.98 µM (active); in assay [13], 4.47 µM (active); in assay [14] it was 7.08 µM (active); in assay [4], 11.2 µM (active); in assay [5] it was 12.6 µM (active); in [6], 4.47 µM (active). The Potency in assay [15] was 7.94 µM (active). Further, in assay [17], the Potency result was “inactive”.
As to `Nc1nc2c(ncn2COCCO)c(=O)[nH]1`, the outcome in assay [2], in [3], in assay [7], in assay [8], in [9] and in assay [10] was inactive. The Potency result in assay [12], in [13], in assay [14], in [4], in [5] and in assay [15] was “inactive” throughout. Moreover, the Potency entry in assay [11] is “inactive”.
Take `NC(N)=NC(=O)c1nc(Cl)c(N)nc1N`: the result in assay [2], in assay [3], in assay [7], in [8], in assay [9] and in [10] was inactive. The outcome in assay [18] was inactive. The Potency result in assay [11] was “inactive”.
Turning to `NC[C@H](O)c1ccc(O)c(O)c1`, the activity change, negative = inhibition in assay [1] (at 57.5 µM (top of the series)) was 0.534% (inactive). Moreover, the max response in [1] (setting [19]) was -22.5%; in assay [1] (setting [20]), -21.1%. Besides, the result in assay [2], in [3], in assay [7], in assay [8], in assay [9] and in assay [10] was inactive. Further, the molecule was called inactive in assay [18]. In addition, the Potency result in assay [13], in [14], in [4], in assay [5], in [15] and in [11] was “inactive” throughout.

(Values after PubChem BioAssay (NCATS).)
